Results taken from PubChem BioAssay (Tox21).
Where “and” joins values, the source holds several entries; their conditions need not be identical. Equal entries are not always repeated. Inconclusive results are not listed. A call without a number means that no potency is given here. Where a structure was tested more than once in an assay, its records may differ in their call. Calls of active or inactive are those of the source. Unless noted, the call rests on the fitted dose curve; in most records, active means well fitted curve in the direction sought with a large enough effect in the repeat runs; inconclusive means weak or mixed curves; inactive means no such curve, though single readings can be large; an effect the other way counts as inactive or inconclusive.

Experiments:
[1] = qHTS assay to identify aromatase inhibitors - cell viability counter screen (AID 743084);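 further: cells stimulated with testosterone during compound exposure; nearly all actives have a fitted effect of over 55% in size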; further: potency means the concentration at half of the fitted maximal effect
[2] = biological target: Aryl hydrocarbon receptor (Homo sapiens) (UniProt P35869); assay: qHTS assay to identify small molecule that activate the aryl hydrocarbon receptor (AhR) signaling pathway (AID 743085); further: nearly all actives have a fitted effect of over 15% in size; further: potency means the concentration at half of the fitted maximal effect;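 on activation: HG2L7.5c1 human HepG2 liver cells with stably integrated DRE-driven firefly reporter; series mostly up to about 70 µM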
Aryl hydrocarbon receptor (Homo sapiens), sequence (P35869 whole entry, looked up): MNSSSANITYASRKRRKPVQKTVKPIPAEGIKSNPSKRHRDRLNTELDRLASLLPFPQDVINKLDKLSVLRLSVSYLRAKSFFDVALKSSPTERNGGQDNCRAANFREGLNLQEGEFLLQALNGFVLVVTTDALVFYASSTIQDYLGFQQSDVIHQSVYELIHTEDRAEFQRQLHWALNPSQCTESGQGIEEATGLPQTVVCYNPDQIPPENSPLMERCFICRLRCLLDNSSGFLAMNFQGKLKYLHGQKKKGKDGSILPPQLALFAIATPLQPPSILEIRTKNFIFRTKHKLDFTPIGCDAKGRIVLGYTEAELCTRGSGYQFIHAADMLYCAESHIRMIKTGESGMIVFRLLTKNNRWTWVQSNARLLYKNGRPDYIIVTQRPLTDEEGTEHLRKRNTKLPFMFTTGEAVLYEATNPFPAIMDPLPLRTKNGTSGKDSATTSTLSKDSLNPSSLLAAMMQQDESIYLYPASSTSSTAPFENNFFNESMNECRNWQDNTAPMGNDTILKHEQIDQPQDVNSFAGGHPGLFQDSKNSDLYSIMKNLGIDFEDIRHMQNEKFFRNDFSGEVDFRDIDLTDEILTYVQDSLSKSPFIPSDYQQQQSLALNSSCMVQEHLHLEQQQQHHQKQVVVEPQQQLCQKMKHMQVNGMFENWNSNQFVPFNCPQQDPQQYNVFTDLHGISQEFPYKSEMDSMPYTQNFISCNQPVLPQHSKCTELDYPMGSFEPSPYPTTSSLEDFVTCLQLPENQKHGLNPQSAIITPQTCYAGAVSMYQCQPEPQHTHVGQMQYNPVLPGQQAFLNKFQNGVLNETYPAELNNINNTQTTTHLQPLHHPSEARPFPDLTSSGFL
In short: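 Compounds were tested in HepG2 hepatocellular carcinoma cells harbouring a stably integrated luciferase gene under control of 20 DREs. Increased reporter signal after 24 h treatment at 37C was taken as AhR activation.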

[3] = qHTS assay to identify small molecule that activate the aryl hydrocarbon receptor (AhR) signaling pathway - cell viability counter screen (AID 743086);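 further: HepG2 liver cells carrying the AhR DRE luciferase reporter; series mostly up to about 70 µM; nearly all actives have a fitted effect of over 45% in size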
In short: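 HepG2-AhR-luc (HG2L7.5c1) cells, 4000/well, treated 24 h at 37 C with compound; viability measured as CellTiter-Fluor fluorescence after 30 min in the same wells as the luciferase read.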

[4] = biological target: Peroxisome proliferator-activated receptor gamma (Homo sapiens) (UniProt P37231); assay: qHTS assay to identify small molecule antagonists of the peroxisome proliferator-activated receptor gamma (PPARg) signaling pathway (AID 743191; calls by dose curve; further: series mostly up to about 63 µM; nearly all actives have a fitted effect of over 30% in size)
Peroxisome proliferator-activated receptor gamma (Homo sapiens), sequence (P37231 whole entry, looked up): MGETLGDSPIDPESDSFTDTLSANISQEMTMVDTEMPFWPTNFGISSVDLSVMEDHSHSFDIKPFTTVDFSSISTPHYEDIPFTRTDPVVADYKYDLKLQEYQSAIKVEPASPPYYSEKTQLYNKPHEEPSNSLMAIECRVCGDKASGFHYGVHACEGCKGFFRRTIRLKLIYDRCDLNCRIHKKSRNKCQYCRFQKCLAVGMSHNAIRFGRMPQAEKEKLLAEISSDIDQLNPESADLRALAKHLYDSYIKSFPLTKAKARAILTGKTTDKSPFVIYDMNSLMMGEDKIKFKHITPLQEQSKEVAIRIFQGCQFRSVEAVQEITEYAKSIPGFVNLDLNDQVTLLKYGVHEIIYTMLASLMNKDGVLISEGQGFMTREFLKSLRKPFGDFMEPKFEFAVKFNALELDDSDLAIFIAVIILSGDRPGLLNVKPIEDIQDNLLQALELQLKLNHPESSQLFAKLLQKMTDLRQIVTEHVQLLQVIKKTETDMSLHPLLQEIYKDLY
In short: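 GeneBLAzer PPARg UAS-bla HEK293H cells, 5 h post-plating, exposed to compounds 17 h at 37C. LiveBLAzer B/G FRET substrate added for 1 h at room temperature; beta-lactamase reporter read by fluorescence intensity.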

[5] = qHTS assay to identify small molecule antagonists of the peroxisome proliferator-activated receptor gamma (PPARg) signaling pathway - cell viability counter screen (AID 743194); details: Potency: co-treated with 50 nM rosiglitazone unless noted; further: nearly all actives have a fitted effect of over 55% in size; further: potency means the concentration at half of the fitted maximal effect
In short: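 Cytotoxicity counter screen in PPARg-bla HEK293H cells, same wells as reporter assay. Compounds plus 50 nM rosiglitazone (final) for 17 h at 37 C, then viability read by CellTiter-Glo luminescence.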

[6] = qHTS assay for small molecule agonists of the antioxidant response element (ARE) signaling pathway (AID 743202; active means well fitted activation curve with a large enough effect in the signal ratio in the repeat runs, not every such curve was filed as active; the % refers to the signal ratio)
In short: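 HepG2 ARE-bla cells; 16 h treatment at 37 C; FRET-based beta-lactamase fluorescence read after 2 h substrate incubation at room temperature.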

[7] = qHTS assay for small molecule agonists of the antioxidant response element (ARE) signaling pathway - cell viability counter screen (AID 743203; calls by dose curve; further: nearly all actives have a fitted effect of over 55% in size; further: potency means the concentration at half of the fitted maximal effect)
In short: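 Luminescence read-out (CellTiter-Glo, 30 min at room temperature) measured cell viability in the same wells as the ARE beta-lactamase reporter. HepG2 ARE-bla cells were treated with compounds for 16 hrs at 37C/5% CO2.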

[8] = qHTS assay for small molecule activators of the heat shock response signaling pathway - cell viability counter screen (AID 743209); further: nearly all actives have a fitted effect of over 50% in size
In short: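 HSE-bla HeLa; 1500 cells/well; overnight 37 C, 5% CO2; compound 5 h 37 C; LiveBLAzer B/G substrate 2.5 h RT; CellTiter-Glo 30 min RT; luminescence.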

[9] = qHTS assay for small molecule activators of the heat shock response signaling pathway (AID 743210; active means well fitted activation curve with a large enough effect in the signal ratio in the repeat runs, with a control signal flat, not every such curve was filed as active; the % refers to the signal ratio;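 further: HeLa cells with beta-lactamase reporter driven by heat shock elements; series mostly up to about 63 µM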)
In short: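 Following overnight attachment, HSE-bla HeLa cells received test compounds for 5 h at 37 C; beta-lactamase activity was then detected via FRET substrate fluorescence.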

[10] = qHTS assay to identify small molecule agonists of the peroxisome proliferator-activated receptor delta (PPARd) signaling pathway - cell viability counter screen (AID 743211); further: nearly all actives have a fitted effect of over 55% in size; further: potency means the concentration at half of the fitted maximal effect
In short: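 Counter screen for cytotoxicity run in parallel with the PPARd reporter screen. Beta-lactamase reporter HEK293H cells exposed to compounds 17 h; ATP-based CellTiter-Glo luminescence quantified viability.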

[11] = qHTS assay to identify small molecule antagonists of the peroxisome proliferator-activated receptor delta (PPARd) signaling pathway - cell viability counter screen (AID 743213); further: nearly all actives have a fitted effect of over 50% in size; further: potency means the concentration at half of the fitted maximal effect
In short: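 PPARd-bla HEK293H cells (3000/well) got compound plus 300 nM L165041 agonist for 17 h at 37 C. Viability in the same wells came from CellTiter-Glo luminescence after 30 min at room temperature.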

[12] = qHTS assay to identify small molecule agonists of the farnesoid-X-receptor (FXR) signaling pathway - cell viability counter screen (AID 743218); further: nearly all actives have a fitted effect of over 45% in size; further: potency means the concentration at half of the fitted maximal effect
In short: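 Luminescence from CellTiter-Glo, read after 30 min at RT, reports viability of GeneBLAzer FXR-UAS-bla HEK 293T cells treated 16 h with compounds in the wells used for the beta-lactamase reporter.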

[13] = qHTS assay to identify small molecule antagonists of the farnesoid-X-receptor (FXR) signaling pathway - cell viability counter screen (AID 743221; active means well fitted cell-killing curve with a large enough effect in the repeat runs, not every such curve was filed as active; further: nearly all actives have a fitted effect of over 50% in size; further: potency means the concentration at half of the fitted maximal effect)
In short: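 Multiplexed counter screen: viability of FXR-bla HEK 293T cells under agonist stimulation by chenodeoxycholic acid (50 uM, final) and test compound for 16 h at 37 C, measured by CellTiter-Glo luminescence in the reporter wells.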

[14] = biological target: Peroxisome proliferator-activated receptor gamma (Homo sapiens) (UniProt P37231); assay: qHTS assay to identify small molecule agonists of the peroxisome proliferator-activated receptor gamma (PPARg) signaling pathway (AID 743094; active means well fitted activation curve with a large enough effect in the signal ratio in the repeat runs, not every such curve was filed as active; the % refers to the signal ratio)
In short: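 HEK293H PPARg-bla cells, 5 h settle at 37C/5% CO2; compound (DMSO) 17 h, 37C; B/G FRET substrate 1 h RT; fluorescence intensity read-out. qHTS format.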

[15] = biological target: Peroxisome proliferator-activated receptor delta (Homo sapiens) (UniProt Q03181); assay: qHTS assay to identify small molecule agonists of the peroxisome proliferator-activated receptor delta (PPARd) signaling pathway (AID 743212; calls by dose curve)
Peroxisome proliferator-activated receptor delta (Homo sapiens), sequence (Q03181 whole entry, looked up): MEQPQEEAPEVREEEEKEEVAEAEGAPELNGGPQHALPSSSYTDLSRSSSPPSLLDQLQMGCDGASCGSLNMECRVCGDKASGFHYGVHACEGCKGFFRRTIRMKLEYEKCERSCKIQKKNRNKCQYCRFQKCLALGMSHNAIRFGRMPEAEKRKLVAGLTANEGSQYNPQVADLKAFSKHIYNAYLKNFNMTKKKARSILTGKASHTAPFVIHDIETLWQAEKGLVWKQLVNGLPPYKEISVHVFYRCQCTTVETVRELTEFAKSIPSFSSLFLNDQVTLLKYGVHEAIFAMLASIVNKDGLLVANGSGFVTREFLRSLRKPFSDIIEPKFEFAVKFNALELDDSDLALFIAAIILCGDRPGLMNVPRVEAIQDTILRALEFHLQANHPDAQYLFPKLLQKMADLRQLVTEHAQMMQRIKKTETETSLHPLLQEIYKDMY
In short: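 Tox21 library screened in GeneBLAzer PPARd UAS-bla HEK293H cells. After compound treatment at 37 C, a FRET-based beta-lactamase substrate was applied for 2 h and fluorescence recorded.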

[16] = biological target: Peroxisome proliferator-activated receptor delta (Homo sapiens) (UniProt Q03181); assay: qHTS assay to identify small molecule antagonists of the peroxisome proliferator-activated receptor delta (PPARd) signaling pathway (AID 743215; active means well fitted inhibition curve with a large enough effect in the signal ratio in the repeat runs, not every such curve was filed as active; the % refers to the signal ratio;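 further: cells stimulated with agonist L165041 at 300 nM final during compound exposure; series mostly up to about 62 µM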)
In short: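 HEK293H GeneBLAzer PPARd UAS-bla reporter cells; cpd + L165041 300 nM final, 17 h 37 C; LiveBLAzer B/G FRET substrate 2 h RT; fluorescence intensity read-out. Antagonist mode.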

[17] = biological target: Bile acid receptor (Homo sapiens) (UniProt Q96RI1); assay: qHTS assay to identify small molecule antagonists of the farnesoid-X-receptor (FXR) signaling pathway (AID 743217; active means well fitted inhibition curve with a large enough effect in the signal ratio in the repeat runs, not every such curve was filed as active; the % refers to the signal ratio)
Bile acid receptor (Homo sapiens), sequence (Q96RI1 whole entry, looked up): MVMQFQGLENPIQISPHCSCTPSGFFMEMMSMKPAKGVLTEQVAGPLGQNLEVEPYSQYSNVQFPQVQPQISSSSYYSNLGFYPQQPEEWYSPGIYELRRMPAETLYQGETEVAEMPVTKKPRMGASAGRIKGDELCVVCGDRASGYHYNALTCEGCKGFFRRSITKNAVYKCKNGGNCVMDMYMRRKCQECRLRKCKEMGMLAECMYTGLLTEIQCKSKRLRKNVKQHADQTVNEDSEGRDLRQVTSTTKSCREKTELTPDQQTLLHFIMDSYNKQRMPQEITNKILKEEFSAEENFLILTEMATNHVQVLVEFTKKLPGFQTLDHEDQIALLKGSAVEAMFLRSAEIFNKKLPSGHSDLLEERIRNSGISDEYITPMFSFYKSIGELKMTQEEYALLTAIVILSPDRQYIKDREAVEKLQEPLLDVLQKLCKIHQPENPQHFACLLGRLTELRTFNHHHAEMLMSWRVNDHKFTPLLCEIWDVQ
In short: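 Read-out: beta-lactamase FRET fluorescence (LiveBLAzer B/G substrate, 2 h, room temperature) in GeneBLAzer FXR-UAS-bla HEK 293T cells. Compounds were co-dosed with 50 uM chenodeoxycholic acid (final) and incubated 16 h at 37 °C.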

[18] = biological target: Bile acid receptor (Homo sapiens) (UniProt Q96RI1); assay: qHTS assay to identify small molecule agonists of the farnesoid-X-receptor (FXR) signaling pathway (AID 743220; active means well fitted activation curve with a large enough effect in the signal ratio in the repeat runs, not every such curve was filed as active; the % refers to the signal ratio)
In short: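 FXR-UAS-bla HEK 293T cells carrying a UAS-driven beta-lactamase reporter were plated for 5 h at 37C/5% CO2, then exposed to DMSO-dissolved Tox21 10K compounds for 16 h at 37C. A LiveBLAzer B/G FRET substrate was loaded for 2 h at room temperature before fluorescence reading.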

[19] = biological target: Vitamin D3 receptor (Homo sapiens) (UniProt P11473); assay: qHTS assay to identify small molecule agonists of the vitamin D receptor (VDR) signaling pathway (AID 743222; calls by dose curve)
Vitamin D3 receptor (Homo sapiens), sequence (P11473 whole entry, looked up): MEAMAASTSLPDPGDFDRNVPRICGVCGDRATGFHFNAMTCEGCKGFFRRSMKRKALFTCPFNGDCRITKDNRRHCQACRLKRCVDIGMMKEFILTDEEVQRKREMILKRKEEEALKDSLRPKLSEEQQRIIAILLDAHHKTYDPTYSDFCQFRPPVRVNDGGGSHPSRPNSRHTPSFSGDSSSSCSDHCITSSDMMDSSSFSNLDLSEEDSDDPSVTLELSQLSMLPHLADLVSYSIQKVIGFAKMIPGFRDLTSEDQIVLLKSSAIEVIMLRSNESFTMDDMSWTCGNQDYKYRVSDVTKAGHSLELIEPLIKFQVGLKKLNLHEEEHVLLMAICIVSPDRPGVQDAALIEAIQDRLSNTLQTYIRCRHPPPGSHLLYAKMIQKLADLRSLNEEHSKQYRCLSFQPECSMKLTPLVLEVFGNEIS
In short: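 Beta-lactamase reporter readout (LiveBLAzer B/G FRET, 2 h RT) in VDR-bla cells after 16 h compound treatment at 37C, 5% CO2; cells pre-incubated 4 h before pin transfer of DMSO solutions.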

[20] = biological target: Vitamin D3 receptor (Homo sapiens) (UniProt P11473); assay: qHTS assay to identify small molecule antagonists of the vitamin D receptor (VDR) signaling pathway (AID 743223; active means well fitted inhibition curve with a large enough effect in the signal ratio in the repeat runs, not every such curve was filed as active; the % refers to the signal ratio; further: potency means the concentration at half of the fitted maximal effect)
In short: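 Cells carrying a VDR-driven beta-lactamase reporter (VDR-bla) were co-treated with compound and 3 nM final 1alpha,25-dihydroxyvitamin D3 for 16 h at 37C; reporter activity was measured as FRET substrate fluorescence after 2 h at room temperature.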

| SMILES | Potency [1] | Potency [2] | Potency [3] | Potency [4] | Potency [5] | Potency [6] | Potency [7] | Potency [8] | Potency [9] | Potency [10] | Potency [11] | Potency [12] | Potency [13] | Potency [14] | Potency [15] | Potency [16] | Potency [17] | Potency [18] | outcome [19] | Potency [20] |
| --- | --- | --- | --- | --- | --- | --- | --- | --- | --- | --- | --- | --- | --- | --- | --- | --- | --- | --- | --- | --- |
| O=[N+]([O-])c1cc(C(F)(F)F)ccc1Cl | inactive | inactive | inactive | inactive | inactive | inactive | inactive | inactive | inactive | inactive | inactive | inactive | inactive |  |  |  |  |  |  |  |
| Cc1ccccc1Cl | inactive | inactive | inactive | inactive | inactive | inactive | inactive |  | inactive | inactive |  | inactive | inactive | inactive | inactive | inactive | inactive | inactive | inactive | inactive |
| Cc1cc(C)c(O)c(C)c1 | inactive | inactive | inactive | inactive | inactive | inactive | inactive | inactive | inactive | inactive |  | inactive | inactive |  | inactive | inactive | inactive | inactive |  |  |
| Cc1cc(C)cc(O)c1 | inactive | inactive | inactive |  | inactive |  | inactive | inactive | inactive | inactive | inactive | inactive | inactive | inactive | inactive | inactive |  |  | inactive | inactive |
| O=C1CCCCCCCCCCC1 | inactive | inactive | inactive |  | inactive |  | inactive | inactive | inactive | inactive | inactive | inactive | inactive | inactive | inactive | inactive |  |  |  |  |
| CC(O)CNCC(C)O (stereo unspecified) | inactive | inactive | inactive |  | inactive |  | inactive |  |  | inactive | inactive | inactive | inactive | inactive | inactive | inactive |  |  | inactive | inactive |
| Cc1ccncc1 | inactive | inactive | inactive |  | inactive |  | inactive | inactive | inactive | inactive |  | inactive | inactive | inactive |  |  |  |  | inactive | inactive |
| O=Cc1ccc(CO)o1 | inactive | inactive | inactive | inactive | inactive |  | inactive |  |  | inactive |  | inactive | inactive |  |  |  | inactive | inactive | inactive | inactive |
| c1cnc2c(c1)ccc1cccnc12 | 5.5 µM (active) | 55 µM (active) and 54.5 µM (active) and inactive | inactive |  | 1.23 µM (active) |  | 5.45 µM (active) | inactive |  | 698 nM (active) and 1.95 µM (active) and 692 nM (active) | 0.389 µM (active) | inactive and 1.55 µM (active) | 24.8 µM (active) and 776 nM (active) and 174 nM (active) | inactive |  |  |  |  | inactive | 3.89 µM (active) |
| CC(C=O)Cc1ccc(C(C)(C)C)cc1 (stereo unspecified) | inactive | inactive | inactive | inactive | inactive | inactive | inactive | inactive | inactive | inactive | inactive | inactive | inactive | inactive | inactive | inactive | inactive | inactive | inactive |  |
| CC(=O)OCCC(C)C | inactive | inactive | inactive |  | inactive |  | inactive | inactive | inactive | inactive | inactive | inactive | inactive | inactive | inactive | inactive |  |  |  |  |
| CCCCC(=O)O | inactive | inactive | inactive | inactive | inactive | inactive | inactive | inactive | inactive | inactive | inactive | inactive | inactive | inactive |  |  | inactive | inactive | inactive | inactive |
| Cc1ccc(C(C)C)cc1 | inactive | inactive | inactive | inactive | inactive | inactive | inactive | inactive |  | inactive | inactive | inactive | inactive |  | inactive | inactive | inactive | inactive | inactive | inactive |
| Nc1cccc(N)n1 | inactive | 52.6 µM (active) and 61.1 µM (active) | inactive |  | inactive | inactive | inactive | inactive | inactive | inactive |  | inactive | inactive | inactive | inactive | inactive |  |  | inactive | inactive |
| CCCCCCCCO | inactive | inactive | inactive | inactive | inactive |  | inactive | inactive | inactive | inactive |  | inactive | inactive |  | inactive | inactive |  |  | inactive | inactive |
| OC[C@H]1O[C@@H](Oc2ccc(O)cc2)[C@H](O)[C@@H](O)[C@@H]1O | inactive | inactive | inactive | inactive | inactive | inactive | inactive | inactive | inactive | inactive |  | inactive | inactive | inactive | inactive | inactive |  |  | inactive | inactive |
| CC(=O)OC(C)(C)C1CC=C(C)CC1 (stereo unspecified) | inactive | inactive | inactive | inactive | inactive |  | inactive |  |  | inactive | inactive | inactive | inactive |  | inactive | inactive |  |  | inactive | inactive |
| CCCN(CCC)C(=O)SCC | inactive | inactive | inactive | inactive | inactive | inactive | inactive | inactive | inactive | inactive | inactive | inactive | inactive |  |  |  |  |  | inactive | inactive |
